A number with no mark means an inactive call. Records with an inconclusive call do not appear. A call without a number means that no potency is given here. Activity calls are given as the source filed them. Unless noted, the call rests on the fitted dose curve; in most records, active means well fitted curve in the direction sought with a large enough effect; inconclusive means small, poorly fitted or top-dose-only effect, or another doubt; inactive means no such curve, though single readings can be large; an effect the other way counts as inactive or inconclusive.
Tests used:
[1] = P-glycoprotein substrates identified in KB-8-5-11 adenocarcinoma cell line, qHTS therapeutic library screen (AID 1346987); further: nearly all actives have a fitted effect of over 65% in size; on activity change, negative = cytotoxicity: series mostly up to about 44 µM
Summary of the method: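 Luminescence from CellTiter-Glo, read 5 min after addition, quantified survival of KB-8-5-11 (P-gp-overexpressing) cells exposed to compounds for 72 h. AC50 was derived from concentration-response curves.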

[2] = Natriuretic polypeptide receptor (hNpr1) antagonism - Pilot counterscreen GloSensor control cell line (AID 1347045; calls by dose curve; further: series mostly up to about 38 µM)
Summary of the method: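 Cells were first seeded and incubated overnight at 37C, then loaded with 2% GloSensor substrate for 2 h. Compounds were added for 30 min at room temperature, followed by a baseline read, 50 uM SNP and a final read after 20 min.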

[3] = molecular target: Atrial natriuretic peptide receptor 2 (Homo sapiens) (UniProt P20594); assay: Natriuretic polypeptide receptor (hNpr2) antagonism - Pilot subtype selectivity assay (AID 1347050; calls by dose curve)
Summary of the method: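 Read-out: GloSensor luminescence (CCD imager), baseline vs post-stimulation. HEK293 cells expressing hNpr2; compounds pre-incubated 30-50 min at ambient temperature; hNppC 1 nM final, 20 min.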

[4] = molecular target: T1, Tyrosine-protein phosphatase non-receptor type substrate 1 (Homo sapiens) + Leukocyte surface antigen CD47 (Homo sapiens) (UniProt P78324+Q08722); assay: CD47-SIRPalpha protein protein interaction - LANCE assay qHTS validation (AID 1347057; active means well fitted curve in the direction sought with a large enough effect in the signal ratio, with a control signal flat, not every such curve was filed as active; the % refers to the signal ratio; further: series mostly up to about 38 µM)
Summary of the method: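 Inhibition of soluble CD47/SIRPalpha ectodomain association by titrated compounds, measured as 665/615 nm time-resolved FRET ratio after sequential 30 min room-temperature incubations.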

[5] = molecular target: T1, Tyrosine-protein phosphatase non-receptor type substrate 1 (Homo sapiens) + Leukocyte surface antigen CD47 (Homo sapiens); assay: CD47-SIRPalpha protein protein interaction - HTRF assay qHTS validation (AID 1347058; active means well fitted curve in the direction sought with a large enough effect in the signal ratio, not every such curve was filed as active; the % refers to the signal ratio; further: series mostly up to about 38 µM)
Summary of the method: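 Soluble extracellular domains (6His-CD47, Avi-tag-biotinylated SIRPalpha) in PBS pH 7.4 with 0.05% IGEPAL CA-630. Compounds were preincubated 30 min at RT with CD47 and anti-His-Eu, then SIRPalpha and SAV-XL665 were added. TR-FRET 665/615 ratio.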

[6] = molecular target: T1, Tyrosine-protein phosphatase non-receptor type substrate 1 (Homo sapiens) + Leukocyte surface antigen CD47 (Homo sapiens); assay: CD47-SIRPalpha protein protein interaction - Alpha assay qHTS validation (AID 1347059);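 further: bead proximity luminescence from CD47 binding SIRPalpha after compound preincubation with SIRPalpha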
Summary of the method: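 In PBS (pH 7.4) with 0.05% IGEPAL CA-630, compound is preincubated with biotin-Avi-SIRPalpha ectodomain before His-CD47 ectodomain and affinity beads are added. Light-protected room-temperature incubations; AlphaScreen readout.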

[7] = molecular target: Parathyroid hormone/parathyroid hormone-related peptide receptor (Homo sapiens) (UniProt Q03431); assay: qHTS for PTHR1 Agonists: Optimization Screen against the NCGC LOPAC library (AID 1347079);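 further: GloSensor cAMP luminescence in HEK-293 GP2 cells expressing human PTHR1 with IBMX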
Summary of the method: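 HEK-293 GP2 cells, PTHR1 + GloSensor cAMP; 3000 cells/well, o/n. Luciferin + IBMX 0.5mM each (stock), 1 hr 37C. Cpd titration, 1 hr 37C. Lum after 15 min RT. Ctrl M-PTH(1-15) top 10uM.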

[8] = qHTS of pediatric cancer cell lines to identify multiple opportunities for drug repurposing: Primary screen for TC32 cells (AID 1347089); further: nearly all actives have a fitted effect of over 60% in size
Summary of the method: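 In the primary qHTS, MIPE compounds were tested at 11 concentrations (0.78 nM to 46 µM) and NPC compounds at 8 (0.59 nM to 46 µM) on TC32 cells for 48 h. CellTiter-Glo luminescence gave viability.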

[9] = qHTS of pediatric cancer cell lines to identify multiple opportunities for drug repurposing: Primary screen for DAOY cells (AID 1347090); further: series mostly up to about 46 µM; nearly all actives have a fitted effect of over 55% in size
Summary of the method: (§1)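 Eight- or eleven-point concentration series, 48 h treatment at 37 degrees C in growth media; readout CellTiter-Glo luminescence. Potency and efficacy were taken from the concentration-response curves.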

[10] = qHTS of pediatric cancer cell lines to identify multiple opportunities for drug repurposing: Primary screen for SJ-GBM2 cells (AID 1347091)
Summary of the method: as §1

[11] = qHTS of pediatric cancer cell lines to identify multiple opportunities for drug repurposing: Primary screen for A673 cells (AID 1347092); further: nearly all actives have a fitted effect of over 45% in size
Summary of the method: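 48 h compound exposure, A673, 500-1,000 cells/well, 37 degrees C/5% CO2. MIPE: 11-point, 0.78 nM-46 µM; NPC: 8-point, 0.59 nM-46 µM (final). Readout CellTiter-Glo luminescence after 15 min RT.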

[12] = qHTS of pediatric cancer cell lines to identify multiple opportunities for drug repurposing: Primary screen for SK-N-MC cells (AID 1347093); further: series mostly up to about 46 µM
Summary of the method: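 Metabolically active cells were quantified by ATP-dependent luminescence (CellTiter-Glo, 15 min at room temperature) following 48 h treatment. Cells had been plated at 500-1,000 per well and settled for 5 h beforehand.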

[13] = qHTS of pediatric cancer cell lines to identify multiple opportunities for drug repurposing: Primary screen for BT-37 cells (AID 1347094); further: series mostly up to about 57 µM
Summary of the method: (§2)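 CRCs from 8- or 11-point titrations (lowest final 0.59 nM NPC, 0.78 nM MIPE). Cell viability: CellTiter-Glo after 48 h incubation, 15 min room-temperature development, luminescence imaging.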

[14] = qHTS of pediatric cancer cell lines to identify multiple opportunities for drug repurposing: Primary screen for NB-EBc1 cells (AID 1347095)
Summary of the method: as §2

[15] = qHTS of pediatric cancer cell lines to identify multiple opportunities for drug repurposing: Primary screen for U-2 OS cells (AID 1347096); further: nearly all actives have a fitted effect of over 50% in size
Summary of the method: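 Cells (500-1,000/well) in growth media were settled 5 h at 37 degrees C, then given compounds for 48 h. Viability was read as CellTiter-Glo luminescence. Primary runs used MIPE at 11 points (0.78 nM-46 µM) and NPC at 8 points (0.59 nM-46 µM); follow-ups used 11 points.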

[16] = qHTS of pediatric cancer cell lines to identify multiple opportunities for drug repurposing: Primary screen for Saos-2 cells (AID 1347097); further: nearly all actives have a fitted effect of over 40% in size
Summary of the method: as §2

[17] = qHTS of pediatric cancer cell lines to identify multiple opportunities for drug repurposing: Primary screen for SK-N-SH cells (AID 1347098);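 further: DMSO served as neutral control and bortezomib at 2.3 µM as positive control; nearly all actives have a fitted effect of over 65% in size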
Summary of the method: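 Cells (500-1,000/well) rested 5 h, then received compounds for 48 h; metabolically active cells were measured by CellTiter-Glo luminescence. Final concentrations spanned up to 46 µM (MIPE, 11-point) or 0.59 nM-46 µM (NPC, 8-point) in primary screens, 11-point in follow-ups.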

T1 sequence (P78324 whole entry, looked up, the tested form may be a part): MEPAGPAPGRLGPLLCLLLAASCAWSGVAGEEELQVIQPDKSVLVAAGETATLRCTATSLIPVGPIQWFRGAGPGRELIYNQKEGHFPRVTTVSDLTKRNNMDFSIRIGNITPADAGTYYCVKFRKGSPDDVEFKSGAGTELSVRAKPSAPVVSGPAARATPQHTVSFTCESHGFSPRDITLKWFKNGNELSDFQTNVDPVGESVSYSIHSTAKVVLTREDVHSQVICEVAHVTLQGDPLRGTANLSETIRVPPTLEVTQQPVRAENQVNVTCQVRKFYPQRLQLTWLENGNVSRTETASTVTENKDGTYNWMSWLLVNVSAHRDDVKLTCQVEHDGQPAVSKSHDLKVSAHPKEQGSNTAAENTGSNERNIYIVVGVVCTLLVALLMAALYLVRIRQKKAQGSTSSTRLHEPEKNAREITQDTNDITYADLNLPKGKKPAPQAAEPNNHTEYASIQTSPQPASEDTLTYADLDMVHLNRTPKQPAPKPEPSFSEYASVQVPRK
T1 sequence (Q08722 whole entry, looked up, the tested form may be a part): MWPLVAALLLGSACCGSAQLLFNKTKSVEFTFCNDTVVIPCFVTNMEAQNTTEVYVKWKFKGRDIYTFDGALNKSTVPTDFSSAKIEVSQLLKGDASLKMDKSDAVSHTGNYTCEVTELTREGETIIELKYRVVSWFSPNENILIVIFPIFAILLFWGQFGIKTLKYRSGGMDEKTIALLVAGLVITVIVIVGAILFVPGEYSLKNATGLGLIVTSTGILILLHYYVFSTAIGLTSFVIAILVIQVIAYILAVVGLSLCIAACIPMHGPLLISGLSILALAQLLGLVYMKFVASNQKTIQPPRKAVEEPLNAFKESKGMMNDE
Sequence of Parathyroid hormone/parathyroid hormone-related peptide receptor (Homo sapiens) (Q03431 whole entry, looked up): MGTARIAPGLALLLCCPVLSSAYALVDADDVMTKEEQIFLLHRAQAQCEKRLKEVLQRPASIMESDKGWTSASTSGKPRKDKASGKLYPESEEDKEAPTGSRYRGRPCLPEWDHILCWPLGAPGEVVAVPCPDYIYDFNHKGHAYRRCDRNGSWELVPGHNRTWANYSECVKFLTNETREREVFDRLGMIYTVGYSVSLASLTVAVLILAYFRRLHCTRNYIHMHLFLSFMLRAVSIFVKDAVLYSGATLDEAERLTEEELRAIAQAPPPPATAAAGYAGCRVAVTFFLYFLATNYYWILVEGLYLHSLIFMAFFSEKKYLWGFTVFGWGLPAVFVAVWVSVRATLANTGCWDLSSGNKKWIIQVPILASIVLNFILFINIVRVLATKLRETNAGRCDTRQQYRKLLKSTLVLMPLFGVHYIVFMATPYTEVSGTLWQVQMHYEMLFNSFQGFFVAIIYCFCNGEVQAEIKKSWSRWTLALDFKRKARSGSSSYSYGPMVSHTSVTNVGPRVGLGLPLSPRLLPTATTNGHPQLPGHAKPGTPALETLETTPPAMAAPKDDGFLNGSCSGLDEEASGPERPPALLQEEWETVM
Sequence of Atrial natriuretic peptide receptor 2 (Homo sapiens) (P20594 whole entry, looked up): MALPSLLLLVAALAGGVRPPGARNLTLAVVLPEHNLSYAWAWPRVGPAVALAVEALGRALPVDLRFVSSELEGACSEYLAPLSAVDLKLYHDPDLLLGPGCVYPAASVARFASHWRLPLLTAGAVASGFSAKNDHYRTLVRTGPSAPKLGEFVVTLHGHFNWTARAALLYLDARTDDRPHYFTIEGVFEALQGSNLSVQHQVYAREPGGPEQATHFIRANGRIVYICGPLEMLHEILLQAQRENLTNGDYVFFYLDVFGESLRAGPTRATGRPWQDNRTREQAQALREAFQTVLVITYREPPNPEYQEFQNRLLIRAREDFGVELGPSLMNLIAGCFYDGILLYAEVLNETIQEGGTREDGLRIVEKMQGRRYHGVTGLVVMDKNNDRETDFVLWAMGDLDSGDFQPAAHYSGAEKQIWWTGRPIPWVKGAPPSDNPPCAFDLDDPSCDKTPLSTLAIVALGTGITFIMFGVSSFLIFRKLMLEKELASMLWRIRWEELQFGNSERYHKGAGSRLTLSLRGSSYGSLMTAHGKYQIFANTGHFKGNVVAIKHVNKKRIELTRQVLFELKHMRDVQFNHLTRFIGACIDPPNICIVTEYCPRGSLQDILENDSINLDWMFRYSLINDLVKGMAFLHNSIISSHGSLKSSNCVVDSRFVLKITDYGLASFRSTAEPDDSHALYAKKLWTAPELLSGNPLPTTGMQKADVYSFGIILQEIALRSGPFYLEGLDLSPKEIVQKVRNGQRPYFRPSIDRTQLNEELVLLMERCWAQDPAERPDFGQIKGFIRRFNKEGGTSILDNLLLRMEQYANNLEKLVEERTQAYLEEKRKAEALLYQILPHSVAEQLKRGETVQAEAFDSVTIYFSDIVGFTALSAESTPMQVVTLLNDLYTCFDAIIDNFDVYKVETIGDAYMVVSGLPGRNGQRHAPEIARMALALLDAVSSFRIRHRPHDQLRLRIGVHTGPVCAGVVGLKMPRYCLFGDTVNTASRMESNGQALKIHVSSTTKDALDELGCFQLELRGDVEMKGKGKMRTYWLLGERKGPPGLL

Compound: COc1cc(/C=C/C(=O)O[C@H]2[C@H](O)[C@@H](CO)O[C@@]2(CO)O[C@H]2O[C@H](COC(=O)c3ccc(O)cc3)[C@@H](O)[C@H](O)[C@H]2O)cc(OC)c1OC
- Potency [1]: inactive

Compound: CC1(C)S[C@@H]2[C@H](NC(=O)Cc3ccccc3)C(=O)N2[C@H]1C(=O)O
- Potency [1]: inactive

Compound: C=C1CC[C@@H]2[C@](C)(CO)[C@H](O)CC[C@@]2(C)[C@@H]1C/C=C1/C(=O)OC[C@H]1O
- Potency [1]: inactive

Compound: Cc1nnc(C(C)C)n1C1CC2CCC(C1)N2CC[C@H](NC(=O)C1CCC(F)(F)CC1)c1ccccc1 (stereo partly drawn)
- Potency [1]: inactive

Compound: COc1cc2c(cc1O)C1(OC)Cc3ccc4c(c3C1N(C)CC2)OCO4 (stereo not drawn)
- Potency [1]: inactive

Compound: CC(C)(O)c1ccc2c(c1)C(O)CC1C(C)(C(=O)O)CCCC21C (stereo not drawn)
- Potency [1]: inactive

Compound: CN1CC[C@@H](NC(=O)Nc2ccc(C#N)cc2)C[C@@H]1c1nc2ccccc2[nH]1
- Potency [1]: inactive

Compound: C[C@@H]1O[C@@H](O[C@H]2[C@H](O[C@H]3[C@H](O[C@H]4CC[C@@]5(C=O)C(CC[C@]6(C)C5CC=C5C7CC(C)(C)C[C@@H](O)[C@]7(C)CC[C@]56C)C4(C)C)O[C@H](C(=O)O)[C@@H](O)[C@@H]3O)OC[C@@H](O)[C@@H]2O)[C@H](O)[C@H](O)[C@H]1O (stereo partly drawn)
- activity change, negative = cytotoxicity [1]: 5.8% [at 9.29 µM]

Compound: CC1CCC2(C(=O)OC3OC(CO)C(O)C(O)C3O)CCC3(C)C(=CCC4C5(C)CC(O)C(O)C(C)(C(=O)O)C5CCC43C)C2C1(C)O (stereo not drawn)
- Potency [1]: inactive

Compound: CN1Cc2c(N)cccc2C(c2ccccc2)C1 (stereo not drawn)
- Potency [1]: inactive
- outcome [2]: inactive
- outcome [3]: inactive
- outcome [4]: inactive
- outcome [5]: inactive
- outcome [6]: inactive
- outcome [7]: inactive
- outcome [8]: inactive
- outcome [9]: inactive
- outcome [10]: inactive
- outcome [11]: inactive
- outcome [12]: inactive
- outcome [13]: inactive
- outcome [14]: inactive
- outcome [15]: inactive
- outcome [16]: inactive
- outcome [17]: inactive

Compound: C/C(=C/CO)CC[C@@H]1[C@@]2(C)CCC[C@](C)(C(=O)O)C2CC[C@@]1(C)O (stereo partly drawn)
- Potency [1]: inactive

Compound: OC[C@H]1O[C@@H](Oc2cc(O)cc(-c3cc4ccc(O)cc4o3)c2)[C@H](O)[C@@H](O)[C@@H]1O
- Potency [1]: inactive

Compound: C[C@]1(OC(=O)/C=C/c2ccccc2)C[C@H](O)[C@]2(O)C=CO[C@@H](O[C@@H]3O[C@H](CO)[C@@H](O)[C@H](O)[C@H]3O)C12 (stereo partly drawn)
- Potency [1]: inactive

Compound: CC(Oc1ccccc1)C(=O)N[C@@H]1C(=O)N2[C@@H]1SC(C)(C)[C@@H]2C(=O)O (stereo partly drawn)
- Potency [1]: inactive

Compound: CC1CCC(=O)CC(O)C(O)CC(=O)O1 (stereo not drawn)
- Potency [1]: inactive

Compound: C=C[C@@]1(C)CC(=O)C2[C@](C)(O1)[C@@H](OC(C)=O)[C@@H](O)[C@H]1C(C)(C)CCC[C@]21C (stereo partly drawn)
- activity change, negative = cytotoxicity [1]: 9.24% [at 9.29 µM]

Compound: O=C(O)CCc1cc2ccoc2cc1O[C@@H]1O[C@H](CO[C@@H]2OC[C@](O)(CO)[C@H]2O)[C@@H](O)[C@H](O)[C@H]1O
- Potency [1]: inactive

Source: PubChem BioAssay (NCATS)
